Assay outcomes (PubChem)
TcdB GH inh: TcdB glycohydrolase inhibitors, primary screen, biochemical, single point, plate reader; Toxin B (Clostridioides difficile), P18177; TcdB glycohydrolase enzymatic assay; inhibition, % at 9.99 µM; 350,000 tested, 0.24% active; AID 652162, 2013; in the data active means inhibition above about 10%
CCHFV vOTU inh: CCHFV vOTU protease inhibitors, primary screen, biochemical, Pep-AMC substrate, fluorescence | Crimean-Congo hemorrhagic fever virus L polyprotein viral ovarian tumor (vOTU) protease … | inhibition, % at 11.5 µM | 370,000 tested, 0.55% active; in the data active means inhibition above about 30%; further: 0% = vehicle wells with enzyme and 100% = no enzyme wells
SSB-PriA inh: inhibitors of Klebsiella pneumoniae PriA binding to SSB C-terminal tail, primary screen, biochemical, AlphaScreen | AlphaScreen SSBct-PriA binding, biotinylated peptide | inhibition, % at 33 µM | 430,000 tested, 0.6% active | AID 1272365, 2023; in the data active means inhibition mostly above about 37%, no sharp cut-off; inactive means mostly below about 20%;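 further: plate controls were negative control peptide for no effect and reference peptide for full effect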
VHR inh abs: VHR1 phosphatase inhibitors, primary screen, biochemical, absorbance, uHTS | Dual specificity protein phosphatase 3 (Homo sapiens), P51452 | recombinant VHR phosphatase, pNPP absorbance | inhibition, % at 13.3 µM | 290,000 tested, 0.52% active | AID 1654, 2009; in the data active means inhibition above about 50%
BH1578 lux ind: inducers of Vibrio cholerae quorum light production without autoinducers, primary screen, BH1578 luxS cqsA deficient, single point; activation, % at 18.7 µM; V. cholerae BH1578 lux reporter, luminescence, 6 h; 350,000 tested, 0.16% active; in the data active means activation mostly above about 9.7%, no sharp cut-off
SARS 3CLpro inh: SARS-CoV 3CLpro protease inhibitors, primary screen, biochemical, quenched FRET. Replicase polyprotein 1ab (Severe acute respiratory syndrome coronavirus), P0C6X7. recombinant SARS-CoV 3CLpro, quenched FRET peptide cleavage. inhibition, % at 6 µM. 290,000 tested, 0.14% active; in the data active means inhibition above about 12%
Numbers without * were called inactive; i = inactive; nt = no result shown; ! = repeats disagree. Rows were chosen to be rich in hits. Some 1.3% of all compounds tested hit in one or more screens of this group.

SMILES	TcdB GH inh	CCHFV vOTU inh	SSB-PriA inh	VHR inh abs	BH1578 lux ind	SARS 3CLpro inh
CCOC(=O)c1sc(-c2ccccc2)cc1N	nt	-2	-42	-2	0	1
COc1cc(-c2cc(C(=O)NCC3CCCN3c3ccccc3)[nH]n2)cc(OC)c1OC (stereo not drawn)	nt	nt	59*	nt	nt	nt
C#CCn1c(=NC(=O)c2ccn(C)n2)sc2cc(Cl)ccc21	nt	nt	13	nt	nt	nt
CCN(CC)C(=O)c1cccc2nc3ccccc3nc12	2	2	-1	-3	0	-1
COCCN(CCOC)S(=O)(=O)c1ccc(C(=O)Nc2nc(-c3cc4cccc(OC)c4o3)cs2)cc1	nt	nt	-2	nt	nt	nt
CCCCCCCCCn1cc(C(C)=O)c(=O)[nH]c1=O	nt	23	-20	50*	-2	-1
CCn1cc(CN2CCC(C(=O)Nc3cccc(-c4cccc(F)c4)c3)CC2)cn1	1	-4	39*	28	i	3
COc1ccc(S(=O)(=O)N(C)CC(=O)N2CCN(C)CC2)cc1Cl	2	3	-5	53*	1	2
O=C(/C=C/c1ccc(F)cc1)NC(=S)NNC(=O)c1cnccn1	1	-4	40*	-40	-1	1
Cc1ccnc(NS(=O)(=O)c2ccc(NC(=O)COc3ccccc3)cc2)n1	0	-4	-15	36	0	0
Cc1ncsc1C(=O)NCc1cncc(-c2cccs2)c1	nt	nt	9	nt	nt	nt
COc1cccc(OC[C@@H](O)CN2CCOCC2)c1	nt	nt	-4	nt	nt	nt
Cc1cc2ccccc2n1CCNC(=O)Cc1ccccc1	-1	0	44*	2	1	-2
CC(CCc1ccccc1)NC(=O)c1ccc(NC(=O)c2cccc(Br)c2)cc1 (stereo not drawn)	nt	11	-8	29	0	-1
COc1ccc(C(=O)NNC(=S)NC(=O)c2cccnc2)cc1	3	-2	1	2	i	5
CCc1ccc2nc(N(CCN(C)C)C(=O)c3ccc4ccccc4c3)sc2c1	nt	nt	21	21	0	-1
O=C(CN1CCCC1)Nc1sc2c(c1C(=O)Nc1ccc(Br)cc1)CCC2	0	-3	75*	24	0	-1
Oc1ccc(Br)cc1CNc1cccc2cccnc12	-4	18	11	6	i	-2
O=C(C[C@H]1C/C=C/C[C@H](NC(=O)OCC2c3ccccc3-c3ccccc32)C(=O)OC[C@H]2CCCN2C1=O)NCCO	nt	nt	14	nt	nt	nt
Cc1onc(-c2c(F)cccc2Cl)c1C(=O)Nc1ccc(Cl)c(S(=O)(=O)N(C)C)c1	-3	7	5	nt	2	nt
CCOc1ccc(-c2nc(C#N)c(N3CCCCC3)o2)cc1	nt	nt	94*	nt	nt	nt
CCCCn1c(N)c(N(CC)C(=O)c2ccccc2C)c(=O)[nH]c1=O	2	6	15	52*	0	-6
CC(C)c1cc(C(C)C)c(C(C)C)c([N+](=O)[O-])c1N	nt	nt	35*	nt	nt	nt
COc1cccc(/C(O)=C2/C(=O)C(=O)N(CCN3CCOCC3)C2c2cccs2)c1 (stereo not drawn)	nt	17	nt	53*	i	-5
COc1cc(C)c(C)cc1S(=O)(=O)Nc1ccc2c(c1)N(C(=O)c1ccco1)CC2	nt	nt	-16	nt	nt	nt
SMILES	TcdB GH inh	CCHFV vOTU inh	SSB-PriA inh	VHR inh abs	BH1578 lux ind	SARS 3CLpro inh
Cn1c(O)c(/C=C/C=Nc2ccccc2)c(=O)n(C)c1=S	nt	7	nt	54*	i	0
COc1ccc(C(=O)Nc2cc(C)nn2-c2nc3c(cnn3-c3ccc(C)c(C)c3)c(=O)[nH]2)cc1OC	nt	nt	91*	nt	nt	nt
CC(=O)Oc1ccc(/C=N/NS(=O)(=O)c2ccc(C)cc2)c(OC(C)=O)c1	-1	2	nt	54*	8	-2
COc1ccccc1NC(=O)C(=O)NCC1CCN(C(=O)c2cccnc2SC)CC1	nt	nt	-15	nt	nt	nt
CC1Cc2nc(SCC(=O)NCC3CCCO3)n(-c3ccccc3)c(=O)c2S1 (stereo not drawn)	0	8	nt	nt	0	nt
O=C1CN(CC(=O)N2CCCCC2)c2ccccc2O1	nt	15	11	19	i	0
CSc1ccccc1NC(=O)C1=CC(c2ccc(C)cc2)=NS(=O)(=O)N1C	29*	4	31	9	0	-1
CC(=O)c1ccccc1NS(=O)(=O)c1cccc2nonc12	0	-7	-17	-25	-1	-1
